# From PubChem BioAssay (EPA / NIEHS)
# Inconclusive results are not listed. Calls of active or inactive are those of the source. The calls were made as follows: active = hit-call score of the fitted dose curve at least 0.9, where 1 is the maximum; inconclusive = response in the unintended direction; inactive = score below 0.9.
# What was measured:
# [1] = molecular target: Muscarinic acetylcholine receptor M3 (Homo sapiens) (UniProt P20309); test: NVS_GPCR_hM3: NovaScreen (NVS) G Protein-Coupled Receptor Assay for human Muscarinic, M3 Receptor (AID 2283272)
# In short: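 Radioligand displacement binding on human M3 receptor in CHO-derived membranes, 1 h incubation, filter-based scintillation counting. Primary screen in duplicate at 25 uM; actives followed up in concentration series; loss of signal versus DMSO.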
# [2] = molecular target: D(1A) dopamine receptor (Homo sapiens) (UniProt P21728); test: NVS_GPCR_hDRD1: NovaScreen (NVS) G Protein-Coupled Receptor Assay for human Dopamine Receptor D1 (DRD1) (AID 2283269)
# In short: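 HEK293-derived receptor preparation; radioligand competitive displacement; 1 h; filtration + scintillation counting. DMSO = negative control/baseline. Primary: 25 uM, duplicate; secondary: concentration–response for actives.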
# [3] = molecular target: Muscarinic acetylcholine receptor M1 (Homo sapiens) (UniProt P11229); test: NVS_GPCR_hM1: NovaScreen (NVS) G Protein-Coupled Receptor Assay for human Muscarinic, M1 Receptor (AID 2283270)
# In short: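 Actives from a duplicate 25 uM single-point screen were retested in concentration series. Binding measured as displacement of a radioligand from CHO-derived receptor preparation, 1 h incubation, filtration and scintillation counting, analysed as signal loss against DMSO.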
# [4] = molecular target: Muscarinic acetylcholine receptor M2 (Homo sapiens) (UniProt P08172); test: NVS_GPCR_hM2: NovaScreen (NVS) G Protein-Coupled Receptor Assay for human Muscarinic, M2 Receptor (AID 2283273)
# In short: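 Filter-based radiodetection read bound radioligand 1 h after dosing CHO-derived membrane protein. Single-concentration duplicates (25 uM) first, then concentration-response for actives; signal loss versus DMSO scored.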
# [5] = molecular target: Muscarinic acetylcholine receptor M5 (Homo sapiens) (UniProt P08912); test: NVS_GPCR_hM5: NovaScreen (NVS) G Protein-Coupled Receptor Assay for human Muscarinic, M5 Receptor (AID 2283275)
# In short: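 Chemicals passing a primary duplicate screen at 25 uM were run as singleton concentration series, maximum 50 uM. Displacement of a specific radioligand from CHO-extracted receptor was read by filter scintillation after 1 h, relative to DMSO.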
# [6] = molecular target: Neuropeptide Y receptor type 2 (Homo sapiens) (UniProt P49146); test: NVS_GPCR_hNPY2: NovaScreen (NVS) G Protein-Coupled Receptor Assay for human Neuropeptide Receptor Y2 (NPY2) (AID 2283277)
# In short: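 Chemicals were first tested in duplicate at 25 uM, then actives in singleton concentration series to 50 uM. Tracer binding to SK-N-MC-derived protein measured cell-free after 1 h via filter scintillation; signal loss relative to DMSO.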
# [7] = molecular target: human Leukotriene B4 Receptor 1 (LTB4-BLT1), LTB4R (gene 1241) (UniProt Q15722); test: NVS_GPCR_hLTB4_BLT1: NovaScreen (NVS) G Protein-Coupled Receptor Assay for human Leukotriene B4 Receptor 1 (LTB4-BLT1) (AID 2283271)
# In short: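 Cell-free human neutrophil receptor preparation, 1 h exposure, radioligand binding read by filter scintillation counting. Single 25 uM duplicate screen, then concentration series topping at 50 uM; binding loss scored against DMSO baseline.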
# [8] = molecular target: human Muscarinic, M4 Receptor, CHRM4 (gene 1132) (UniProt P08173); test: NVS_GPCR_hM4: NovaScreen (NVS) G Protein-Coupled Receptor Assay for human Muscarinic, M4 Receptor (AID 2283274)
# In short: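 Filter-based scintillation counting of radioligand bound to CHO-expressed human M4 preparations after 1 h; loss of signal fitted versus DMSO. Initial duplicate testing at 25 uM, concentration-response follow-up for actives.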
# [9] = molecular target: human Neurokinin, NK2 Receptor, TACR2 (gene 6865) (UniProt P21452); test: NVS_GPCR_hNK2: NovaScreen (NVS) G Protein-Coupled Receptor Assay for human Neurokinin, NK2 Receptor (AID 2283278);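 also: actives reduce bound radioligand signal relative to DMSO baseline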
# In short: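 Filter-based scintillation counting measured radioligand bound to receptor extracted from CHO cells, 4 hours after compound addition. Chemicals screened first at 25 uM in duplicate, with actives retested in concentration series relative to DMSO.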
# [10] = molecular target: human Neuropeptide Receptor Y1 (NPY1), NPY1R (gene 4886) (UniProt P25929); test: NVS_GPCR_hNPY1: NovaScreen (NVS) G Protein-Coupled Receptor Assay for human Neuropeptide Receptor Y1 (NPY1) (AID 2283276)
# Description: NVS_GPCR_hNPY1 is a biochemical, single-readout assay that uses extracted gene-proteins from SK-N-MC in a cell-free assay. Measurements were taken 1 hour after chemical dosing in a 96-well plate.NVS_GPCR_hNPY1 is one of one assay component(s) measured or calculated from the NVS_GPCR_hNPY1 assay. It is designed to make measurements of radioligand binding, a form of binding reporter, as detected with scintillation counting signals by Filter-based radiodetection technology.Data from the assay component NVS_GPCR_hNPY1 was analyzed into 1 assay endpoint. This assay endpoint, NVS_GPCR_hNPY1, was analyzed in the positive analysis fitting direction relative to DMSO as the negative control and baseline of activity. […] Furthermore, this assay endpoint can be referred to as a primary readout, because the performed assay has only produced 1 assay endpoint. […]
# Binding assays used specific radioligands (tritiated, iodinated) with non-radioactive competitive displacement ligands in agonist or antagonist protocols (as indicated) and various reference compounds and inhibitors to titrate specific binding to receptors and transporters. Most enzyme assays (CYPs, kinases, phosphatases, proteases, HDACs) used recombinant protein and specific substrates (fluorescence mostly, some colorimetric and radioactive) and inhibitors, followed by a biochemical separation of substrate and product. […]
# Chain of Muscarinic acetylcholine receptor M5 (Homo sapiens) (P08912 whole entry, looked up): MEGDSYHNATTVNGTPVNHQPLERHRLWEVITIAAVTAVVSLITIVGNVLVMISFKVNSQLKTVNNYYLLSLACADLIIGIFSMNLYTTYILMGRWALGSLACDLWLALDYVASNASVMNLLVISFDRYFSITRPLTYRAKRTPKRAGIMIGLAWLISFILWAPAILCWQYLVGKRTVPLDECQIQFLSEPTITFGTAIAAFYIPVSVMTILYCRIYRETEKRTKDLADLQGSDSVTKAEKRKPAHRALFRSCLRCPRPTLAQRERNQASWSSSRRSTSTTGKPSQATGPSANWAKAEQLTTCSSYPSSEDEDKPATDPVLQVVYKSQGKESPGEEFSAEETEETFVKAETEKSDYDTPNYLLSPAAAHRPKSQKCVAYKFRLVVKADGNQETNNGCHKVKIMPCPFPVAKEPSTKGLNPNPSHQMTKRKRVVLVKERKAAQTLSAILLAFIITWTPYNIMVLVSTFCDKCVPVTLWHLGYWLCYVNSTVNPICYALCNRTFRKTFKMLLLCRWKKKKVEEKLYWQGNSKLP
# Chain of D(1A) dopamine receptor (Homo sapiens) (P21728 whole entry, looked up): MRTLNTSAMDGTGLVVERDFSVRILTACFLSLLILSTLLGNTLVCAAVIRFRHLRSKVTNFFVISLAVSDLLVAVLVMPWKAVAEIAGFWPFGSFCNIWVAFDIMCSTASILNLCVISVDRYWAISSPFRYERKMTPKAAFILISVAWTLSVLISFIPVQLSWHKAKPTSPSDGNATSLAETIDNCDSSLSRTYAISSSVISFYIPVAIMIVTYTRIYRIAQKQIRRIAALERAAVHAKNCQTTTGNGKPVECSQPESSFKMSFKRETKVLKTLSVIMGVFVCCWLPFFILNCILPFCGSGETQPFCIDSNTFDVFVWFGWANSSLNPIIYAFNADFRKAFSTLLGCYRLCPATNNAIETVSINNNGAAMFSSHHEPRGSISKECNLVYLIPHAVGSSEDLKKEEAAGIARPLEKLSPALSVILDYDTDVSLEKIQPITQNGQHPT
# Chain of Neuropeptide Y receptor type 2 (Homo sapiens) (P49146 whole entry, looked up): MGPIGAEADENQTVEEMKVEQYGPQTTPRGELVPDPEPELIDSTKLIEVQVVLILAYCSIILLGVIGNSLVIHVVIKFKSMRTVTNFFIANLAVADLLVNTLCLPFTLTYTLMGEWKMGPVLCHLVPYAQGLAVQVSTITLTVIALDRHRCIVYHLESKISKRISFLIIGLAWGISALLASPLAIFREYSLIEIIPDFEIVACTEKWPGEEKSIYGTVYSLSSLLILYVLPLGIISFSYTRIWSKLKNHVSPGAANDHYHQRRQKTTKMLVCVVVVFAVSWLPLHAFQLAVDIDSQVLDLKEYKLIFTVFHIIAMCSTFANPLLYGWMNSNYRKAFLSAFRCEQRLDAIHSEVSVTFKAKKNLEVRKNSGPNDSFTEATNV
# Chain of human Muscarinic, M4 Receptor, CHRM4 (gene 1132) (P08173 whole entry, looked up): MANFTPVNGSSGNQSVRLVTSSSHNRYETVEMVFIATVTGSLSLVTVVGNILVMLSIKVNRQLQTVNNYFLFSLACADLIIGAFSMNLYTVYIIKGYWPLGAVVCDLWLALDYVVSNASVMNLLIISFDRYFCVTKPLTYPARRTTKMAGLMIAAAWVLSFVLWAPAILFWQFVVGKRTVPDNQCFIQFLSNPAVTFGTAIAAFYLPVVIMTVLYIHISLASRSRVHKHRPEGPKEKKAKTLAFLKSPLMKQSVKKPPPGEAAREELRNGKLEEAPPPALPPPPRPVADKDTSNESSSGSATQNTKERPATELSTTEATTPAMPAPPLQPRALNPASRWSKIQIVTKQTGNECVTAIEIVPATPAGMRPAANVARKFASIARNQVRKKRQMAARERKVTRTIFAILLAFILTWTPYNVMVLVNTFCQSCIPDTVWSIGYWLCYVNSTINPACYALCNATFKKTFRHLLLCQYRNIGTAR
# Chain of Muscarinic acetylcholine receptor M2 (Homo sapiens) (P08172 whole entry, looked up): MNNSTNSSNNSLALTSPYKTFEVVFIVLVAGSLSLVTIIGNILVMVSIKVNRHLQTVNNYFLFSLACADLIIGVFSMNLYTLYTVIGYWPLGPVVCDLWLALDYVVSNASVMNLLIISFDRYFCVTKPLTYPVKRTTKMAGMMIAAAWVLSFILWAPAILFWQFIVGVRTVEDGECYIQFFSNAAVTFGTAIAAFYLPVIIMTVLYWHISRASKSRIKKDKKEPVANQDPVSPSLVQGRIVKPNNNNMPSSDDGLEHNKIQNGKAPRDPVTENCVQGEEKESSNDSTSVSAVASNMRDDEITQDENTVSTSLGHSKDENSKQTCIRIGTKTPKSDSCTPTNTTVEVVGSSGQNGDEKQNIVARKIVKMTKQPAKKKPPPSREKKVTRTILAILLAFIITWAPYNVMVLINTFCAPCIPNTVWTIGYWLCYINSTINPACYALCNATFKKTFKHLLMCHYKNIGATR
# Chain of Muscarinic acetylcholine receptor M3 (Homo sapiens) (P20309 whole entry, looked up): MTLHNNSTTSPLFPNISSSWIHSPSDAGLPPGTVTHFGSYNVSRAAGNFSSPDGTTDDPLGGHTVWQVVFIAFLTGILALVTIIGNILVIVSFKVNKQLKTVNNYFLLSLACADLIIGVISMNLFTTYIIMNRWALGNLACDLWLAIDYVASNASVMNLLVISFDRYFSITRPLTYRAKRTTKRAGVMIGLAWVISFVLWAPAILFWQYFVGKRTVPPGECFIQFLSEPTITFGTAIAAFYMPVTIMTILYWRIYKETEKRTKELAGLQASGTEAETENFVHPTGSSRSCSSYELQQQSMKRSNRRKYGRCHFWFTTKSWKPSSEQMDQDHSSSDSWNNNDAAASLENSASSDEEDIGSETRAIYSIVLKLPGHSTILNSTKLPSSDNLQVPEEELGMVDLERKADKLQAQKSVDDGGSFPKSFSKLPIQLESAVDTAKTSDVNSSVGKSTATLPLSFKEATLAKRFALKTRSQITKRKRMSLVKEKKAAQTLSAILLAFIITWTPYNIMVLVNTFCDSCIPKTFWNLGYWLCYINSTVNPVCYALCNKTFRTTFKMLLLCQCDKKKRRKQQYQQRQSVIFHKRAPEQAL
# Chain of human Neurokinin, NK2 Receptor, TACR2 (gene 6865) (P21452 whole entry, looked up): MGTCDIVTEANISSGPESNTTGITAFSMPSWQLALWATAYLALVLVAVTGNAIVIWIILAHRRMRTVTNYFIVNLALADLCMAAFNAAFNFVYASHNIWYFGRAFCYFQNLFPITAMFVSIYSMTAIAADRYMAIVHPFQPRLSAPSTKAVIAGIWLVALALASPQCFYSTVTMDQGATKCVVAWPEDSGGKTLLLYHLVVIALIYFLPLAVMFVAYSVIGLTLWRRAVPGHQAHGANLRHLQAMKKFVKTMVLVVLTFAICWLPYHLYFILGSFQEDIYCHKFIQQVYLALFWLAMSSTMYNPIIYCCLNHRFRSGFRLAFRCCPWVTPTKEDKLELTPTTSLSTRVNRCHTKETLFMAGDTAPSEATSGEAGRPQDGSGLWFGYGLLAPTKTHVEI
# Chain of Muscarinic acetylcholine receptor M1 (Homo sapiens) (P11229 whole entry, looked up): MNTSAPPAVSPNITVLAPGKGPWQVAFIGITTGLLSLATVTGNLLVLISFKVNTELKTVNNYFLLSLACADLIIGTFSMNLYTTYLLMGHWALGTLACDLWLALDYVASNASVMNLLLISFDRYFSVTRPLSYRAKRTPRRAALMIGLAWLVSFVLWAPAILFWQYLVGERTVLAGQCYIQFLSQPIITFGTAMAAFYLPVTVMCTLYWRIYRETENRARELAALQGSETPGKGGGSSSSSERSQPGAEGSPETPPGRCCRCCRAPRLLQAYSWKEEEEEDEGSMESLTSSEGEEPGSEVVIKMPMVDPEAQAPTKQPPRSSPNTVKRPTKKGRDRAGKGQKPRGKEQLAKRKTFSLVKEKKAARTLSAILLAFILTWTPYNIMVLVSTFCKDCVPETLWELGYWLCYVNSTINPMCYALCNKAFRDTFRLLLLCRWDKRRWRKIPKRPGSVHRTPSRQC
# Chain of human Neuropeptide Receptor Y1 (NPY1), NPY1R (gene 4886) (P25929 whole entry, looked up): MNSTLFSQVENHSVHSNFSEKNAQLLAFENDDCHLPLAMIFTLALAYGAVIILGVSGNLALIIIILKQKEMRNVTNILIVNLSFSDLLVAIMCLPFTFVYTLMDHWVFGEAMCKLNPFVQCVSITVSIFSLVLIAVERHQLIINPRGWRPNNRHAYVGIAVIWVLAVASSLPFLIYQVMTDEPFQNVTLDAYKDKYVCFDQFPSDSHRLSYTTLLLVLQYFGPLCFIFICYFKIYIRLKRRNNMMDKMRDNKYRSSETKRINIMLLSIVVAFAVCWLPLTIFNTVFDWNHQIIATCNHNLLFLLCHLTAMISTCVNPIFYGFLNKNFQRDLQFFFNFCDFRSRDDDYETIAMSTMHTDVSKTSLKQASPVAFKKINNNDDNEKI
# Chain of human Leukotriene B4 Receptor 1 (LTB4-BLT1), LTB4R (gene 1241) (Q15722 whole entry, looked up): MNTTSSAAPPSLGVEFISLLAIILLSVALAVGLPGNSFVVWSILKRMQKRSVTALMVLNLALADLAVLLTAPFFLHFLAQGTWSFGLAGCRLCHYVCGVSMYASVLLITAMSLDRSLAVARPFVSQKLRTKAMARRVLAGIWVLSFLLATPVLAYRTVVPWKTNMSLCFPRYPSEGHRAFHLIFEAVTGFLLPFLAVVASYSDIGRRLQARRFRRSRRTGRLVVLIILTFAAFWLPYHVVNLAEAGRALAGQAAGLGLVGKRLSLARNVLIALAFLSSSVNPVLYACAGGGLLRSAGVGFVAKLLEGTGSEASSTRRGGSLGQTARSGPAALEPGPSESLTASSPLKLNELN
smiles,measurement,setting,value
C=CCOC(=O)c1ccccc1C(=O)OCC=C,AC50,[1],36.7 µM (active)
Oc1ccc2c(c1)OC[C@@H](N1CCC(O)(c3ccc(F)cc3)CC1)[C@H]2O,outcome,[2],inactive
same,outcome,[3],inactive
same,outcome,[4],inactive
same,AC50,[5],16 µM (active)
CCCCCCCCCCCC(=O)OC,AC50,[6],6.92 µM (active)
CCCCC(CC)COC(=O)CC(C(=O)OCC(CC)CCCC)S(=O)(=O)O (centres undefined),AC50,[2],7.29 µM (active)
same,AC50,[3],34.6 µM (active)
same,AC50,[7],25 µM (active)
same,AC50,[1],39.4 µM (active)
same,AC50,[8],37.6 µM (active)
same,AC50,[5],18 µM (active)
same,AC50,[9],35.7 µM (active)
CCOc1ccc2c(c1)C(C)=CC(C)(C)N2,outcome,[9],inactive
O=C(N[C@@H](Cc1ccccc1)[C@@H](O)C(=O)N1C[C@@H](O)[C@@H](O)C1)c1cc2cc(Cl)ccc2[nH]1,outcome,[2],inactive
same,outcome,[8],inactive
same,AC50,[9],22.6 µM (active)
C[C@]12C=CC(=O)C=C1CC[C@@H]1[C@@H]2C(=O)C[C@@]2(C)[C@H]1CC[C@]2(O)C(=O)CO,AC50,[4],15 µM (active)
same,AC50,[8],25 µM (active)
CCCCCCOCCO,outcome,[6],inactive
CNCc1cc(F)ccc1Oc1ccc(Cl)c(Cl)c1,AC50,[4],25 µM (active)
same,AC50,[8],25 µM (active)
CC1=C(/C=C/C(C)=C/C=C/C(C)=C/CO)C(C)(C)CCC1,outcome,[2],inactive
same,outcome,[9],inactive
CN1CCN(Cc2cc(-c3ccc4[nH]c(=O)oc4c3)co2)[C@@H](c2ccc(F)cc2)C1,AC50,[2],5.7 µM (active)
same,AC50,[8],26.7 µM (active)
same,AC50,[5],14.8 µM (active)
same,AC50,[9],35.4 µM (active)
COc1cc(-c2nc(NC(=O)c3cc4cc(C)cc(C)c4n3CC(=O)O)sc2CCC2CCCCC2)c(OC)cc1Cl,AC50,[9],15.9 µM (active)
NC(=O)Cn1c(=O)cc(CCN2CCN(c3nccc4sccc34)CC2)c2ccc(F)cc21,AC50,[2],0.00708 µM (active)
same,AC50,[10],9.95 µM (active)
same,AC50,[9],33.7 µM (active)
CCOC(=O)CCC(=O)OCC,AC50,[7],25 µM (active)
same,outcome,[4],inactive
same,outcome,[6],inactive
same,outcome,[9],inactive
Oc1ccc2ccccc2c1N=Nc1ccccc1,outcome,[9],inactive
CC(=O)OC/C=C(\C)CCC=C(C)C,outcome,[6],inactive
COc1ccc(S(=O)(=O)N2C(=O)[C@@](c3ccccc3OC)(N3C[C@H](O)C[C@H]3C(=O)N(C)C)c3cc(Cl)ccc32)c(OC)c1,outcome,[2],inactive
same,AC50,[9],9.61 µM (active)
Cc1ccc(Cl)cc1,outcome,[6],inactive
Nc1nc(N)c2nc(CNc3ccc(C(=O)N[C@@H](CCC(=O)O)C(=O)O)cc3)cnc2n1,AC50,[2],38.9 µM (active)
same,AC50,[4],40.7 µM (active)
same,outcome,[6],inactive
CC(=O)Oc1ccccc1C(=O)O,AC50,[10],4.96 µM (active)
CCCc1cc(=O)[nH]c(=S)[nH]1,outcome,[9],inactive
COc1cc(S(=O)(=O)O)c(C)cc1N=Nc1c(O)ccc2cc(S(=O)(=O)O)ccc12,AC50,[2],35.3 µM (active)
same,outcome,[1],inactive
same,AC50,[4],36.1 µM (active)
same,outcome,[8],inactive
same,AC50,[5],31.4 µM (active)
Cc1c(C(=O)O)c(O)cc2c1C(=O)c1c(O)c([C@@H]3O[C@H](CO)[C@@H](O)[C@H](O)[C@H]3O)c(O)c(O)c1C2=O,outcome,[1],inactive
same,outcome,[4],inactive
same,outcome,[8],inactive
CCc1c(C(=O)NN2CCCCC2)nn(-c2ccc(Cl)cc2Cl)c1-c1ccc(Br)cc1,outcome,[9],inactive
Cc1nc(-c2ccc3c(c2)CCN(CCC2CCC(NC(=O)/C=C/c4ccc(F)cc4)CC2)CC3)no1 (centres undefined),AC50,[3],0.148 µM (active)
same,outcome,[1],inactive
same,AC50,[4],0.0463 µM (active)
same,AC50,[8],0.123 µM (active)
same,outcome,[5],inactive
CC1(C)CC(N=C=O)CC(C)(CN=C=O)C1 (centres undefined),outcome,[2],inactive
same,AC50,[4],0.367 µM (active)
same,AC50,[8],2.94 µM (active)
Nc1ccc2c(c1)C(=O)c1ccccc1C2=O,outcome,[4],inactive
